The values that follow come from PubChem BioAssay (EPA / NIEHS).

As a reminder, the AC50 is the concentration giving half of the maximal activity seen.

Each structure is given as a SMILES string. Inconclusive results are not listed. The source made the active and inactive calls. Rule for the calls: active = hit-call score of the fitted dose curve at least 0.9, where 1 is the maximum; inconclusive = response in the unintended direction; inactive = score below 0.9.

One test can be described thus: ACEA_AR_agonist_AUC_viability: ACEA Biosciences xCELLigence Real-Time Cell Analysis on Androgen Receptor Agonism for Viability (AID 2283775). The method in brief:
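Real-time impedance tracking of 22Rv1 growth, readings every 5 min for 5 h then hourly; area-under-curve viability endpoint at 80 hours, relative to DMSO. Compounds at eight concentrations, 1:4 steps, top 100 uM, n = 2.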
Turning to `CN(C)C`, the result was inactive. On to `CCCCCCCCOC(=O)c1ccc(O)cc1`, for which the compound was called inactive. On the same count and under the same terms, the result for `O=C(O)c1ccccc1O` reads “inactive”. On to `CCO[Si](CC)(OCC)OCC`, for which the compound was called inactive.

The nature of a further test: ACEA_AR_antagonist_AUC_viability: ACEA Biosciences xCELLigence Real-Time Cell Analysis on Androgen Receptor Antagonism for Viability (AID 2283776).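 Note: 22Rv1 human prostate cancer cells growing on impedance electrode plates; hits lower the growth signal relative to DMSO meaning cytotoxicity.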 The gist of the method:
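Real-time electrical impedance tracks 22Rv1 proliferation after continuous compound exposure (top 100 uM final, 1:4 steps, 8 concentrations). The 80 h area-under-curve serves as the cytotoxicity readout relative to DMSO.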
For the compound `CCCCCCCC(=O)N(C)C`, the outcome was inactive. For `CC(=O)Nc1cc(S(=O)(=O)O)cc2cc(S(=O)(=O)O)c(N=Nc3ccccc3)c(O)c12`, the outcome was inactive. On to `CCC(=O)OC(C)(C)C1CC=C(C)CC1` (stereo not given), for which the compound was classed as inactive. Regarding `CCCO[Si](OCCC)(OCCC)OCCC`, the call was inactive. Turning to `CCC(C)(C)C1CCC(=O)CC1`, the result was inactive. Take `C1CCCNCC1`: the compound was classed as inactive. For the compound `CC(O)CNCC(C)O` (stereo not given), the compound was called inactive.

In the case of `CC1COC(=O)O1` (stereo not given), the compound was called inactive. `O=S(=O)(O)c1cc(S(=O)(=O)O)c2c(N=Nc3ccccc3)c(O)ccc2c1`: the call was inactive. The same measure, in the same setting: the result for `COc1ccccc1O` reads “inactive”. As for `CCCCCC(=O)O[C@]1(C(C)=O)CC[C@H]2[C@@H]3CCC4=CC(=O)CC[C@]4(C)[C@H]3CC[C@@]21C`, the AC50 was 416 nM (active). As for `O=C(O)CS`, the outcome was inactive.

Regarding `CCCCCCCCCCCCOCCOS(=O)(=O)O`, the result was inactive. For the compound `C=CC(O)CCCCC` (stereo not given), the compound was classed as inactive. As to `CC(C)C(=O)c1ccccc1`, the outcome was inactive. `CCCCCCC(C)O` (stereo not given): the compound was called inactive.
